Screening data from PubChem.
Shown are actives, neighbours in structure and some others; about 4.6% of the full set was active somewhere.
D1 antag = blocks dopamine activation of the human D1 receptor; activity change, negative = inhibition, % at 10 µM; AID 504652; HEK293 TREx D1 cells, calcium flux, dopamine EC80; hits give low values; 360,000 compounds, 3.2% hits; in the data active = activity change below about -30%; also: % is scaled to controls: 0 for no effect and ±100 for the full control effect
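Antagonism measured as reduced calcium response to an EC80 dopamine addition following 180 s compound pre-read; cells were inducible HEK293 Trex D1 plated overnight at 30 C, read kinetically at 1 cycle/sec.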
D1 ag = activates the human D1 dopamine receptor; activation, % at 2 µM; AID 504660; P21728; 360,000 compounds, 1% hits; HEK293 T-REx D1 cells, calcium flux, agonist mode; also: 0% is about no effect
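Agonism was scored from calcium flux recorded over 180 s (1 read/s) after pintool compound addition, following a 10-cycle baseline. Cells were inducible force-coupled HEK293 TREx D1, plated overnight at 30 C and loaded with no-wash calcium dye.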
TRHR ag = activates the human TRH receptor; P34981; TRHR cells, calcium flux fluo-8, FDSS agonist mode; activation, % at 2 µM; 360,000 compounds, 0.18% hits; AID 493084; also: 0% is about no effect
Target sequence (P34981 whole entry, looked up): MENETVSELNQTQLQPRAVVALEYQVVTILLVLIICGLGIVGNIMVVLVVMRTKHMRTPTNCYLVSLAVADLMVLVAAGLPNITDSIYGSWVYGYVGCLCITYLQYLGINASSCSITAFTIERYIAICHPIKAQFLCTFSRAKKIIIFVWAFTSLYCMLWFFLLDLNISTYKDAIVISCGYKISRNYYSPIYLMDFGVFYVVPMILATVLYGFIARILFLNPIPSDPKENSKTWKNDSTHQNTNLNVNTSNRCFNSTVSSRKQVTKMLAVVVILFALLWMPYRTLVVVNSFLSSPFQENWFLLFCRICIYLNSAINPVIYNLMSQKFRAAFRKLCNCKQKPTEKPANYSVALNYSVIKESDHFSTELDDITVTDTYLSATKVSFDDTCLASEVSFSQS
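Fluo-8-loaded TRHR cells; 10 s baseline, compound added, kinetic Ca2+ fluorescence read 1/s, agonist mode.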
D1 PAM = human D1 dopamine receptor positive modulation | P21728 | HEK293 TREx D1 cells, calcium flux, dopamine EC20 potentiation | potentiation, % at 10 µM | 360,000 compounds, 0.036% hits | AID 504651; in the data active = potentiation above about 30%; also: 0% is about no effect
TRHR PAM = allosterically enhances the human TRH receptor; P34981; TRHR cells, fluo-8 calcium fluorescence, EC20 TRH enhancement; enhancement, % at 2 µM; 360,000 compounds, 0.66% hits; AID 493056; in the data active = enhancement above about 30%; also: 0% is about no effect
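Enhancer read-out: after compound pinning and an initial kinetic agonist-mode read, an EC20 of TRH (10 nM final) was injected and fluo-8 calcium signal (Ex 480/Em 530) followed at 1 s/cycle for 100 cycles in TRHR-expressing cells.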
Numbers without * were called inactive; . = no result given. Rule as the data show it, unless noted: active = activation above about 30%; inactive = the rest.

SMILES | D1 antag | D1 ag | TRHR ag | D1 PAM | TRHR PAM
CC1CN(C(=O)CCN2C(=O)c3ccccc3C2=O)CC(C)O1 (stereo unspecified) | -31.7* | 2.3 | 0.6 | -8.6 | 3.8
O=C(O)Cc1sc(Nc2ccccc2)nc1-c1ccccc1 | -2.2 | -1.3 | 0.1 | -1.7 | 3.1
COc1ccc(/C=C/C(=O)NC(=S)NNC(=O)c2c(-c3ccccc3)noc2C)cc1 | 6.0 | 3.3 | 0.7 | -10.0 | 7.4
CCCCN(C(=O)C(C)N1C(=O)c2ccccc2C1=O)c1c(N)n(CC(C)C)c(=O)[nH]c1=O (stereo unspecified) | 5.8 | 5.7 | 0.3 | . | -0.7
COc1ccc(-c2cc(C(=O)OC3CCOC3=O)c3ccccc3n2)cc1 (stereo unspecified) | -32.4* | 2.2 | 0.6 | -5.2 | -0.3
COCCCNC(=O)c1sc2nc(C)c(C(=O)Nc3ccc(C)cc3C)c(-c3ccccc3Cl)c2c1N | -32.0* | 1.3 | -0.3 | -0.8 | -1.3
O=C(Nc1c2c(nn1-c1cccc(Cl)c1)CS(=O)C2)c1ccc2c(c1)OCO2 (stereo unspecified) | -36.1* | 3.2 | 0.8 | -2.9 | -11.6
COc1ccc(OC)c(C2=C[N+](=O)C(C)(C)C(C)(C)N2[O-])c1 | -11.7 | 4.5 | 0.0 | 54.0* | 7.8
Cc1cc(S(=O)(=O)Nc2ccc(C(=O)NCC(c3ccccc3)N(C)C)cc2)ccc1F (stereo unspecified) | -14.2 | 0.8 | 0.1 | 4.8 | 18.1
C[C@@H]1CN(CCCn2c3ccccc3c3ccccc32)C[C@H](C)N1 | -15.4 | 39.6* | 1.5 | -0.8 | 1.2
O=C(Nc1cccc(C(=O)N2CCCCCC2)c1)c1ccco1 | -10.6 | 2.4 | 0.2 | -0.6 | 4.4
Cn1nc(-c2ccccc2)cc1NS(=O)(=O)c1ccccc1 | -36.3* | 1.9 | -1.4 | -1.6 | 3.7
COc1ccc(-c2nn(CCC#N)cc2C(=O)Nc2cccc(C(=O)O)c2)cc1OC | -36.4* | 1.7 | 0.5 | -5.2 | 9.0
CCN(C(=O)CSc1nc2ccccc2nc1Cc1ccccc1OC)c1ccccc1 | -44.7* | 3.0 | 0.0 | -0.4 | -6.0
CC(C)CCNC(=O)c1cc2c(=O)[nH]c3ccccc3c2s1 | -10.6 | -0.3 | 0.7 | -12.2 | 2.4
Cc1ccnc(SCC(=O)N2CCCc3ccccc32)n1 | -9.9 | 1.9 | 0.7 | -3.6 | 2.2
CC(=O)Nc1cccc(C(=O)OCC(=O)NC(=O)Cc2ccccc2)c1 | -33.3* | 0.0 | 0.4 | 6.0 | -1.3
C/C(=N/Nc1ccnc2cc(Cl)ccc12)c1ccc(O)cc1 | -24.7 | 6.0 | -0.1 | -8.1 | -0.4
Cc1cc(N/N=C/c2ccc([N+](=O)[O-])o2)nc2ccccc12 | 2.2 | 47.8* | 21.4 | 0.9 | 7.1
O=C1CC(c2ccc(S(=O)(=O)NCc3ccncc3)cc2)CN1 (stereo unspecified) | -34.4* | 1.6 | 0.8 | -3.0 | 9.1
Fc1ccc(Oc2ccc3nnc(C(F)(F)F)n3n2)cc1 | -10.7 | 3.1 | -0.3 | -3.4 | -1.8
Cc1ccccc1OCC(=O)Nc1ccc(Cc2ccncc2)cc1 | -43.7* | 15.7 | -0.2 | -3.4 | 1.7
CCOC(=O)c1c(-c2ccc(OC)cc2)csc1/N=C/C1=C(O)CCCC1=O | -11.4 | 36.7* | 10.1 | -7.7 | 27.2
Oc1ccc(Br)cc1/C=N/NC(=S)NCCc1ccccc1 | 16.8 | 2.8 | -0.1 | -9.1 | 1.6
COc1ccc(NC(=O)Cc2nnc(N)s2)cc1 | -3.6 | 2.5 | 0.6 | -0.3 | -2.6
SMILES | D1 antag | D1 ag | TRHR ag | D1 PAM | TRHR PAM
COC(=O)[C@H]1[C@H]2C[C@@H]3c4[nH]c5cc(OC)ccc5c4CCN3C[C@H]2C[C@@H](OC(=O)c2ccc(N)cc2)[C@@H]1OC | -65.6* | 3.5 | 2.2 | 4.5 | 15.0
CCC(=O)Nc1cccc(C(=O)OCC(=O)c2ccccc2Cl)c1 | -36.5* | 1.8 | 1.1 | -0.3 | -1.1
CC(C(=O)N1CCCCC1)N1C(=O)c2ccccc2C1=O (stereo unspecified) | -4.9 | 0.7 | -0.8 | -1.8 | -3.7
Cc1cccc(-c2noc(CN(C)C(=O)c3ccco3)n2)c1 | -2.0 | 3.9 | -0.6 | -5.8 | 21.6
Cc1nn(C)c(Cl)c1NC(=O)OCc1ccc(F)cc1 | -60.7* | 27.3 | -1.0 | -9.5 | 8.0
OC(CNCc1cccs1)c1ccccc1 (stereo unspecified) | -41.2* | 3.8 | 0.3 | -4.6 | 0.8
COc1ccccc1C(=O)Nc1c(C(=O)c2ccccc2)oc2ccccc12 | 22.3 | 4.4 | -0.9 | 5.8 | 0.7
CCc1c(C)sc(NC(=O)CN2CCN(C(=O)c3ccco3)CC2)c1C(=O)OC | 3.6 | 58.6* | -0.2 | -7.6 | -0.7
NC(=O)CC(NC(=O)Cc1cccc2ccccc12)c1ccc(NC2CCCCC2)c([N+](=O)[O-])c1 (stereo unspecified) | 3.6 | 3.7 | -0.7 | -1.8 | 2.9
OCCNCc1c(OCc2ccc(Cl)cc2)ccc2ccccc12 | -37.7* | 160.4* | -0.6 | -12.1 | 2.7
COc1ccc(OC)c(C(O)c2coc3ccc(O)c(CN4CCOCC4)c23)c1 (stereo unspecified) | -30.2* | 6.0 | -1.0 | -3.9 | 5.2
COc1ccccc1-c1nc2cc(NC(=O)c3ccccc3Cl)ccc2o1 | 4.1 | 3.6 | -0.6 | 0.7 | -3.5
Cc1cc(C)c(-c2cc(C(=O)Nc3cc(C)ccc3C)[nH]n2)c(O)c1 | -23.4 | 4.0 | 0.0 | 0.1 | 32.7*
COc1cccc(C(C)NC(=S)NCc2ccc(F)cc2)c1 (stereo unspecified) | -3.3 | 15.7 | 1.4 | -1.5 | -8.9
Cc1cc2oc(C(=O)N(Cc3ccccc3)C3CCS(=O)(=O)C3)cc(=O)c2cc1C (stereo unspecified) | -6.8 | 0.0 | -0.5 | 3.4 | 5.8
CC1(C)CC(NC(=O)C23CCC(C)(/C(=N/O)C2)C3(C)C)CC(C)(C)N1 (stereo unspecified) | -1.3 | 3.0 | -2.0 | 0.7 | 0.2
CCc1ccc(NC(=O)C(=O)NCC(c2ccc3c(c2)OCO3)N2CCN(C)CC2)cc1 (stereo unspecified) | 5.5 | 17.5 | 1.3 | -2.1 | 6.7
CNCCC(Oc1ccc(C(F)(F)F)cc1)c1ccccc1 (stereo unspecified) | . | 62.4* | 3.0 | . | 4.6
Cc1cc(C)cc(N(CCC#N)C(=O)COC(=O)c2ccccc2SCC(=O)N2CCCC2)c1 | -34.2* | 5.7 | 1.6 | -2.5 | 0.3
O=C(NC1CCCCC1)c1ccc(CS(=O)Cc2ccccc2Cl)o1 (stereo unspecified) | -63.8* | -0.6 | -0.2 | -2.1 | -3.4
CCOC(=O)c1sc(NC(=O)Nc2ccc(Cl)cc2)cc1C | -57.9* | 29.5 | 2.3 | -10.5 | -16.6
CN(C)CCNC(=O)C1CCN(c2nc3ccccc3[nH]2)CC1 | -1.2 | 1.6 | 0.7 | -0.6 | 4.3
COc1ccc(-c2cn3cccnc3n2)cc1NC(=O)c1cc(C)cc(C)c1 | -87.4* | -0.6 | -0.3 | 2.1 | -4.4
COc1ccc(C2C(C(=O)Nc3ccccc3)=C(C)Nc3nc(-c4ccc(Cl)cc4)nn32)cc1 (stereo unspecified) | -4.1 | 5.4 | -0.4 | -1.1 | 24.4
O=C(NCc1ccccc1)C(=O)Nc1nccs1 | -28.2 | 0.9 | 0.3 | -1.4 | 34.4*
Cc1cc(NC(=O)c2ccc3c(c2)N(Cc2cccc(Cl)c2)C(=O)c2ccccc2S3=O)ccc1Br (stereo unspecified) | 5.8 | 5.8 | 0.6 | -3.0 | 2.2
COc1ccccc1-c1c(C)nn2c(C)cc(C)nc12 | -35.8* | -2.3 | -0.6 | -1.6 | 5.2
CC1=NN(Cc2ccccc2)C(=O)C1 | -36.5* | -1.5 | -0.6 | -12.7 | 3.4
